Source: PubChem BioAssay

The compounds below were run against Concanavalin-A (Canavalia ensiformis) (UniProt P02866) (assay: ConA small-molecule binders, primary screen, artefact control for SMM control protein annotation, biochemical, small-molecule microarray, Alexa647 label, 635 nm (AID 1127;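 also: z combines 667 nm emission intensity with signal-to-noise across three replicate slides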)). Details: ConA-A647 binding fluorescence, higher = more signal.
Sequence of Concanavalin-A (Canavalia ensiformis) (P02866 whole entry, looked up): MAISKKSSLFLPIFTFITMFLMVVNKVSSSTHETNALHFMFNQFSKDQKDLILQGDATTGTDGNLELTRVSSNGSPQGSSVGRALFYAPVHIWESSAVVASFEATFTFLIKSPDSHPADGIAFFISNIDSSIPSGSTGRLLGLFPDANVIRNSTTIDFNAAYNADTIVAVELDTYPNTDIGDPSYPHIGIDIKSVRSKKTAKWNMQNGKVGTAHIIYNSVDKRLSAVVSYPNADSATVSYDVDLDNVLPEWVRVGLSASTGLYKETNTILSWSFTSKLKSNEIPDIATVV

In order of falling composite z-score:
1. CCOC(=O)[C@H](Cc1ccccc1)NC(=O)CCC1CC(OC(=O)NCc2ccc3c(c2)OCO3)CC2(CCCC(COC(=O)NCCOc3ccccc3)O2)O1 (stereo partly specified)  1.13
2. CCOC(=O)[C@H](Cc1ccccc1)NC(=O)CCC1CC(OC(=O)NCCc2ccc(F)cc2)CC2(CCCC(COC(=O)NCc3cccc(C(F)(F)F)c3)O2)O1 (stereo partly specified)  1.06
3. CCN1C(=O)[C@H]2[C@H]3[C@H](O)[C@H](O)CC(=NO[C@H](C)c4cn([C@H](CO)Cc5ccccc5)nn4)[C@@H]3CC[C@H]2C1=O  1.05
4. O=C1CCCC=C1C(O)COCc1ccccc1 (stereo unspecified)  0.999
5. CC(C)(C)N1C(=O)[C@H]2[C@H]3[C@H](O)[C@H](O)CC(=NNC(=O)OCc4ccccc4)[C@@H]3CC[C@H]2C1=O  0.87
6. CC(C)=NOC(C)CN1CCCc2nc(C)c(C)cc21 (stereo unspecified)  0.788
7. CCN1C(=O)[C@H]2[C@@H]3C(=CC[C@H]2C1=O)C(=O)[C@H]1O[C@H]1[C@H]3O  0.725
8. CCOC(=O)[C@H](Cc1ccccc1)NC(=O)CCC1CC(OC(=O)NCc2cccc3ccccc23)CC2(CCCC(COC(=O)NCC3CCCCC3)O2)O1 (stereo partly specified)  0.702
9. O=C1[C@H]2[C@H]3[C@H](O)[C@H](O)CC(=NO[C@@H]4O[C@H](CO)[C@@H](O)[C@H](O)[C@H]4O)[C@@H]3CC[C@H]2C(=O)N1C[C@@H]1CCCO1  0.51
10. O=C1C2=CC[C@H]3C(=O)N(C[C@@H]4CCCO4)C(=O)[C@H]3[C@H]2[C@H](O)[C@@H]2O[C@H]12  0.397
11. C[C@@H]1CC[C@@H](C(=O)O)N[C@H]1c1cccc(N2CCOCC2)c1  0.305
12. CC(C)(C)N1C(=O)[C@H]2[C@H]3[C@H](O)[C@H](O)CC(=NNC(=O)OCc4ccccc4)[C@H]3CC[C@H]2C1=O  0.275
13. O=C1C=C[C@@H](O)[C@@H]2[C@@H]3C(=O)N(C4CCCCC4)C(=O)[C@@H]3CC[C@@H]12  0.273
14. CC(=O)OC[C@H]1O[C@H](CCON=C(C)C)C=C[C@@H]1OC(C)=O  0.186
15. CC(C)=NO[C@H](C)c1cn([C@@H]2COC[C@H]2O)nn1  0.139
16. CO[C@@H]1COC(=O)[C@@H]2CCCN2C(=O)[C@@H](C)COC(=O)CCC[C@H]1C  -0.0031
17. O=C(NN=C1C[C@@H](O)[C@@H](O)[C@@H]2[C@@H]3C(=O)N(Cc4ccccc4)C(=O)[C@@H]3CC[C@H]12)OCc1ccccc1  -0.085
18. CON=C(C)CCN1CCCCc2nc(C)c(C)cc21  -0.116
19. C[C@H]1CC[C@H]2C(=O)N[C@H](Cc3ccccc3)C(=O)N2[C@@H]1c1ccccc1  -0.126
20. CC(=O)OC[C@H]1O[C@H](CC=NO[C@H](C)c2cn([C@@H]3COC[C@H]3O)nn2)C=C[C@@H]1OC(C)=O  -0.152
21. COC(OC)[C@@H](C)[C@H](OC)[C@@H](C)[C@H](OC)c1ccccc1  -0.18
22. O=C1[C@H]2[C@H]3[C@H](O)[C@H](O)CC(=NOC[C@@H](O)COCc4ccco4)[C@@H]3CC[C@H]2C(=O)N1Cc1ccccc1  -0.193
23. O=C1C2=CC[C@H]3C(=O)N(C4CCCCC4)C(=O)[C@H]3[C@H]2[C@H](O)[C@@H]2O[C@H]12  -0.21
24. C[C@H]1C=CCC(=O)OC[C@H](C)C(=O)N2CCC[C@H]2C(=O)OC1  -0.35
25. COc1ccc(COC(=O)NN=C2C[C@@H](O)[C@@H](O)[C@@H]3[C@@H]4C(=O)N(C5CCCCC5)C(=O)[C@@H]4CC[C@@H]23)cc1  -0.35
26. CO[C@@H]1COC(=O)[C@H](CCSC)NC(=O)CC=C[C@@H](C)COC(=O)[C@@H]2CCCN2C(=O)CC=C[C@H]1C  -0.353
27. CC(C)[C@@H](OCc1ccccc1)[C@H](C)C=NO[C@@H](C)c1cn([C@H](CO)Cc2ccccc2)nn1  -0.36
28. O=C1[C@H]2[C@H]3[C@H](O)[C@H](O)CC(=NO[C@@H]4O[C@H](CO)[C@@H](O)[C@H](O)[C@H]4O)[C@H]3CC[C@H]2C(=O)N1C[C@@H]1CCCO1  -0.391
29. O=C1C[C@H](c2ccccc2)[C@H](c2ccc(Br)cc2)O1  -0.394
30. O=C1[C@H]2[C@H]3[C@H](O)[C@H](O)CC(=NOC[C@@H](O)COCc4ccco4)[C@@H]3CC[C@H]2C(=O)N1C1CCCCC1  -0.421
31. CO[C@H]1COC(=O)CCC[C@H](C)[C@@H](OC)COC(=O)CC=C[C@@H]1C  -0.427
32. CO[C@@H]1C=CCC(=O)N[C@@H](C)C(=O)OC[C@@H](NS(=O)(=O)c2ccc(C)cc2)[C@H](C)C=CCC(=O)OC[C@H]1C  -0.479
33. CC#CCOCCC=C1c2ccccc2[C@@H](OC)[C@@H]1C  -0.515
34. COC(=O)CC=C[C@@H](C)[C@@H](C=NOC[C@@H](O)COCc1ccco1)OC  -0.619
35. CC(CCC(=O)OC[C@H]1O[C@H](C#Cc2ccccc2)C=C[C@@H]1Oc1ccc(C)cc1)=NO[C@H](C)c1cn([C@@H]2COC[C@H]2O)nn1  -0.785
36. CO[C@H]1COC(=O)CC=C[C@@H](C)COC(=O)[C@H]2CCCN2C(=O)CC=C[C@H]1C  -0.923
